Measured values published in PubChem BioAssay.
For part of these data: Measured potencies and affinities stand elsewhere. The source made the active and inactive calls. Unless noted, how the calls were made is not given here.

What was measured:
[1] = antimalarial activity against Dd2 strain (AID 2302;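 active means growth inhibition above 50% at the single 2 µM test dose, taken to imply half-maximal potency below 2 µM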;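 further: 0% = DMSO untreated growth and 100% = chloroquine plus artemisinin killed control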); conditions: P. falciparum Dd2 in RBCs, LDH growth readout, 72 h; at 2 µM; active compounds read high
[2] = human hepatoma cell viability loss – ATP luminescence, cytotoxicity control for P. falciparum antimalarial project, primary screen (AID 2303;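 active means inhibition above 50%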;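 further: 0% = DMSO wells and 100% = digitonin-killed cells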); conditions: HepG2 viability, 24-48 h, at 10 µM, active compounds read high
[3] = molecular target: L-lactate dehydrogenase (Plasmodium falciparum (isolate CDC / Honduras)) (UniProt Q27743); assay: PfLDH activity inhibition – cell lysate, 3D7 strain, counter-screen for P. falciparum growth inhibition project (AID 2304);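 further: 0% = vehicle and 100% = reference inhibitor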; conditions: P. falciparum 3D7 crude extract, LDH APAD/NBT absorbance; at 2 µM; active compounds read high
Sequence of L-lactate dehydrogenase (Plasmodium falciparum (isolate CDC / Honduras)) (Q27743 whole entry, looked up): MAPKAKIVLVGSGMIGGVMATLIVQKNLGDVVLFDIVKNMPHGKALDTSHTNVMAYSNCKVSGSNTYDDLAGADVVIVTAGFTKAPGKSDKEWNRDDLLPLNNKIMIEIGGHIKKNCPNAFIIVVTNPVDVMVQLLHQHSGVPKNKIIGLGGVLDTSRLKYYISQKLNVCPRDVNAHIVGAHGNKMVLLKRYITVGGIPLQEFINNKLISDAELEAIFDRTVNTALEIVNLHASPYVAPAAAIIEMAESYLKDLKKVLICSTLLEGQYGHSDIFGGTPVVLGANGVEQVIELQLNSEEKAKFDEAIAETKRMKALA

[4] = inhibition of 3D7 malaria parasite growth – strain 3D7 (AID 2306);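 further: 0% = DMSO wells and 100% = chloroquine plus artemisinin control wells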; conditions: P. falciparum 3D7 erythrocytic growth, LDH absorbance, 72 h; at 2 µM; active compounds read high
[5] = molecular target: Calcium-dependent protein kinase 1 (Plasmodium falciparum (isolate 3D7)) (UniProt P62344); assay: PfCDPK1 kinase inhibitors, biochemical, TCAMS library (AID 1159585; cut-off not given, nearly all actives have IC50 up to about 0.98 µM;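 further: inhibitors leave more ATP so luminescence rises with inhibition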); conditions: recombinant PfCDPK1, Kinase-Glo ATP depletion luminescence
Sequence of Calcium-dependent protein kinase 1 (Plasmodium falciparum (isolate 3D7)) (P62344 whole entry, looked up): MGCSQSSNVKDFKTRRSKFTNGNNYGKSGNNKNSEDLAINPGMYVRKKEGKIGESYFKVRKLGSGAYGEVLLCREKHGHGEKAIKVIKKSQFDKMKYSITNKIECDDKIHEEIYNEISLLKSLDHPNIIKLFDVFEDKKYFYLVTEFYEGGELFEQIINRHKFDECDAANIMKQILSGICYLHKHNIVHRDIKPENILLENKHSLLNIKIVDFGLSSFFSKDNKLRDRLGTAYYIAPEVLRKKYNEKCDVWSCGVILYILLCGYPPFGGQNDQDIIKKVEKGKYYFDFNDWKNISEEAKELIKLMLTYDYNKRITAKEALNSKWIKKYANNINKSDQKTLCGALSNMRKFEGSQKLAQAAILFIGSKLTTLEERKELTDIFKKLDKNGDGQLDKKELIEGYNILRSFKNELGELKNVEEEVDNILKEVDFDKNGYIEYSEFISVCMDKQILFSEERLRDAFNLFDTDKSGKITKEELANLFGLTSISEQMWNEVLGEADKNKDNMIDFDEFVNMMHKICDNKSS

[6] = molecular target: Plasmodium falciparum protein kinase 6 (PK6, PF3D7_1337100) (UniProt Q8IDW1); assay: PfPK6 kinase inhibitors, biochemical, TCAMS library (AID 1159586); conditions: recombinant PfPK6, Kinase-Glo ATP depletion luminescence
Sequence of Plasmodium falciparum protein kinase 6 (PK6, PF3D7_1337100) (Q8IDW1 1-305): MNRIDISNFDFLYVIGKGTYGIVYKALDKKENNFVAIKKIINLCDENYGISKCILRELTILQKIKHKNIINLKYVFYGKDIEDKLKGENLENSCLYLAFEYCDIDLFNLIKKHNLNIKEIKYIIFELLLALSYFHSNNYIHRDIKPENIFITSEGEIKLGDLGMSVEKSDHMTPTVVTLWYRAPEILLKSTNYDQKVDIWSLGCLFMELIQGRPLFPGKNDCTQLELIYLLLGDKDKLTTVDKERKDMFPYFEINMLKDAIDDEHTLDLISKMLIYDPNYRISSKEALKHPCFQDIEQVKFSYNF

[7] = molecular target: Protein kinase 7 (PK7), Plasmodium falciparum 3D7 (PF3D7_0213400) (UniProt Q7YTF7); assay: inhibition of Plasmodium PK7 catalytic activity – biochemical, TCAMS antimalarial set, Kinase-Glo luminescence (AID 1159587); conditions: recombinant PfPK7, Kinase-Glo ATP depletion luminescence
Sequence of Protein kinase 7 (PK7), Plasmodium falciparum 3D7 (PF3D7_0213400) (Q7YTF7 1-343): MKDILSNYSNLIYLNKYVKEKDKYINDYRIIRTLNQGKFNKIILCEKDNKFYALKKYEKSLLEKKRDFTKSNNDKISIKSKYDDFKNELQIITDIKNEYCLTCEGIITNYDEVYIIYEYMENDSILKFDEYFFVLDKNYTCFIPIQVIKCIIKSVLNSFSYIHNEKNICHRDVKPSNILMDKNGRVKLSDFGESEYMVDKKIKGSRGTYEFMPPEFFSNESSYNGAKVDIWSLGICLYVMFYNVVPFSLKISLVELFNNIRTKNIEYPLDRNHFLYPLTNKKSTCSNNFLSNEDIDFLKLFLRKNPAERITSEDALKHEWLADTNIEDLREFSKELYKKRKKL

[8] = molecular target: Calcium-dependent protein kinase 4 (Plasmodium falciparum (isolate 3D7)) (UniProt Q8IBS5); assay: PfCDPK4 kinase inhibitors, biochemical, TCAMS library (AID 1159588; cut-off not given, nearly all actives have IC50 up to about 0.91 µM); conditions: recombinant PfCDPK4, Kinase-Glo ATP depletion luminescence
Sequence of Calcium-dependent protein kinase 4 (Plasmodium falciparum (isolate 3D7)) (Q8IBS5 whole entry, looked up): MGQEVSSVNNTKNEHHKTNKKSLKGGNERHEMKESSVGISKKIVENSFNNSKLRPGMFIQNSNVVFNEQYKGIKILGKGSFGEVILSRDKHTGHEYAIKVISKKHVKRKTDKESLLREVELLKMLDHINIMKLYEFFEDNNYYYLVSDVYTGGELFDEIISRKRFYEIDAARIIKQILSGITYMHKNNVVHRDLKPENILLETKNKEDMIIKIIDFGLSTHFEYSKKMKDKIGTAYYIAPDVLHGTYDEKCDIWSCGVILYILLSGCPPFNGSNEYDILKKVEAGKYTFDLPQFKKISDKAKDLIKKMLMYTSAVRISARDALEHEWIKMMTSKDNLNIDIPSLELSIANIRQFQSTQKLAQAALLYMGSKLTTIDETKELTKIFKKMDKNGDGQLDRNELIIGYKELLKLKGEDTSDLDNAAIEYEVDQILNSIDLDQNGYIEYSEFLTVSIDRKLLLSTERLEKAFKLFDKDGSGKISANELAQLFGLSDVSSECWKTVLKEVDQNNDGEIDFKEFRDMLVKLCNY

O=C(Nc1cccc(-c2ccc(-c3nc4ccc(C(F)(F)F)cc4[nH]3)cc2)c1)c1csnn1
active: growth inhibition [1] 93% | growth inhibition [4] 98%
inactive: inhibition [2] 23% | inhibition [3] 3% | outcome [5] | outcome [6] | outcome [7] | outcome [8]

CCc1nc2c(cnn2CC)c(NC2CCOCC2)c1CNC(=O)N1CCOCC1
inactive: growth inhibition [1] 48% | inhibition [2] 0% | inhibition [3] 4% | outcome [5] | outcome [6] | outcome [7] | outcome [8]
active: growth inhibition [4] 98%

CCc1ccc(NC(=O)c2cccc(CN3CCCN(Cc4cccc(O)c4)CC3)c2)cc1
inactive: inhibition [3] 3% | outcome [5] | outcome [6] | outcome [7] | outcome [8]
active: growth inhibition [1] 50% | inhibition [2] 53% | growth inhibition [4] 99%

COc1cc2nc(NCC3CCCCC3)nc(NCc3ccccc3)c2cc1OC
inactive: inhibition [2] 18% | inhibition [3] 7% | outcome [5] | outcome [6] | outcome [7] | outcome [8]
active: growth inhibition [1] 101% | growth inhibition [4] 101%

Cc1ccccc1NC(=S)NC1CCN(CCCCCNC(=O)/C=C/c2ccc(Cl)c(Cl)c2)CC1
inactive: growth inhibition [1] 7% | inhibition [2] 14% | inhibition [3] 2% | outcome [5] | outcome [6] | outcome [7] | outcome [8]
active: growth inhibition [4] 99%

O=C(Nc1cccc(F)c1)NC1CCN(c2ccnc3cc(Cl)ccc23)C1 (configuration not stated)
inactive: inhibition [2] 13% | inhibition [3] -1% | outcome [5] | outcome [6] | outcome [7] | outcome [8]
active: growth inhibition [1] 64% | growth inhibition [4] 101%

O=S(=O)(NCCCN1CCOCC1)c1ccc2nccc(Nc3ccc(Oc4ccccc4)cc3)c2c1
inactive: inhibition [2] 1% | inhibition [3] -2% | outcome [5] | outcome [6] | outcome [7] | outcome [8]
active: growth inhibition [1] 92% | growth inhibition [4] 95%

COc1ccc(-c2ccc(NC(=O)c3cccc(Cl)c3)cc2)cc1CN(C)CCN(C)C
inactive: growth inhibition [1] 35% | inhibition [2] 22% | inhibition [3] -3% | outcome [5] | outcome [6] | outcome [7] | outcome [8]
active: growth inhibition [4] 100%

COc1ccc2nccc(N(C)CC3(O)CCN(CCc4ccc5c(c4)OCCO5)CC3)c2n1
inactive: inhibition [2] 15% | inhibition [3] -3% | outcome [5] | outcome [6] | outcome [7] | outcome [8]
active: growth inhibition [1] 96% | growth inhibition [4] 100%

CC(C)NCc1ccc(-c2cccc(NC(=O)c3ccc(C#N)cc3)c2)cc1
inactive: growth inhibition [1] 19% | inhibition [2] 8% | inhibition [3] 4% | outcome [5] | outcome [6] | outcome [7] | outcome [8]
active: growth inhibition [4] 100%

CCOC(=O)c1ccc(N=C2SC(=Cc3cc(Br)ccc3O)C(=O)N2C)cc1
inactive: inhibition [2] -3% | inhibition [3] -2% | outcome [5] | outcome [6] | outcome [7] | outcome [8]
active: growth inhibition [1] 96% | growth inhibition [4] 99%

CCOc1cc(CC)ccc1C1CCN(CCCCNC(=O)c2ccc(NC(=O)c3ccc(Cl)cc3)cc2)CC1
active: growth inhibition [1] 58% | growth inhibition [4] 101%
inactive: inhibition [2] 11% | inhibition [3] 5% | outcome [5] | outcome [6] | outcome [7] | outcome [8]

Fc1ccc2nc(-c3ccc(-c4ccc(CN5CCN(c6cnccn6)CC5)cc4)s3)[nH]c2c1
active: growth inhibition [1] 98% | growth inhibition [4] 99%
inactive: inhibition [2] 45% | inhibition [3] 5% | outcome [5] | outcome [6] | outcome [7] | outcome [8]

Cc1cc(N[C@@H](Cc2ccccc2)C(=O)NCCOc2ccccc2)nc(NCC2CCCCC2)n1
inactive: inhibition [2] 30% | inhibition [3] -1% | outcome [5] | outcome [6] | outcome [7] | outcome [8]
active: growth inhibition [1] 75% | growth inhibition [4] 100%

Cc1ccc(Oc2ncccc2C(=O)Nc2cccc3cccnc23)c(C)c1
active: growth inhibition [1] 76% | growth inhibition [4] 99%
inactive: inhibition [2] -13% | inhibition [3] 0% | outcome [5] | outcome [6] | outcome [7] | outcome [8]

COc1ccc(NC(=O)/C=C/c2ccc(-c3ccc(-c4noc(C)n4)cc3)cc2)cc1OCCN(C)C
inactive: growth inhibition [1] 31% | inhibition [2] 14% | inhibition [3] -3% | outcome [5] | outcome [6] | outcome [7] | outcome [8]
active: growth inhibition [4] 81%

O=C(/C=C/c1ccc(Cl)c(Cl)c1)NCCCCCN1CCC(NC(=O)c2cccc(Cl)c2)CC1
active: growth inhibition [4] 98%
inactive: growth inhibition [1] 23% | inhibition [2] 12% | inhibition [3] -6% | outcome [5] | outcome [6] | outcome [7] | outcome [8]

N[C@@H](COc1cccc2c(-c3ccncc3)c(-c3cccc(NC(=O)Nc4ccccc4)c3)nn12)c1ccccc1
active: growth inhibition [1] 71% | growth inhibition [4] 101%
inactive: inhibition [2] 9% | inhibition [3] 2% | outcome [5] | outcome [6] | outcome [7] | outcome [8]

CCCC1N=C(N)N=C(N)N1c1ccc(Cl)cc1 (configuration not stated)
active: growth inhibition [4] 96%
inactive: growth inhibition [1] -2% | inhibition [2] 14% | inhibition [3] 5% | outcome [5] | outcome [6] | outcome [7] | outcome [8]

COc1ccc(O)c(C(=O)NCCc2ccc(OC)c(-c3ccc(C(C)(C)C)cc3)c2)c1
active: growth inhibition [1] 91% | growth inhibition [4] 88%
inactive: inhibition [2] 11% | inhibition [3] 5% | outcome [5] | outcome [6] | outcome [7] | outcome [8]

Nc1ccc2c(N)c3ccccc3nc2c1
inactive: inhibition [2] 20% | inhibition [3] -2% | outcome [5] | outcome [6] | outcome [7] | outcome [8]
active: growth inhibition [1] 74% | growth inhibition [4] 93%

CCOC(=O)NCC(=O)Nc1cccc(-c2cccc(-c3nc4c(C)cccc4[nH]3)c2)c1
inactive: growth inhibition [1] 35% | inhibition [2] 14% | inhibition [3] 1% | outcome [5] | outcome [6] | outcome [7] | outcome [8]
active: growth inhibition [4] 88%

O=C(/C=C/c1ccc(Cl)c(Cl)c1)NCCCCCN1CCC(C(=O)Nc2cccc(Cl)c2)CC1
active: growth inhibition [4] 100%
inactive: growth inhibition [1] -2% | inhibition [2] 48% | inhibition [3] -3% | outcome [5] | outcome [6] | outcome [7] | outcome [8]

Cc1cccc2[nH]c(-c3cccc(-c4ccc(CNCCc5ccncc5)cc4)c3)nc12
inactive: inhibition [2] 40% | inhibition [3] -2% | outcome [5] | outcome [6] | outcome [7] | outcome [8]
active: growth inhibition [1] 100% | growth inhibition [4] 100%

COc1ccc(CNCc2ccsc2)cc1-c1ccc(OC)c(S(=O)(=O)NCCN2CCCC2)c1
inactive: inhibition [2] 18% | inhibition [3] 0% | outcome [5] | outcome [6] | outcome [7] | outcome [8]
active: growth inhibition [1] 62% | growth inhibition [4] 97%

O=C(NC1CCN(Cc2ccc3c(c2)OCCO3)CC1)c1ccc(-c2cccc(Cl)c2)s1
active: growth inhibition [4] 93%
inactive: growth inhibition [1] 9% | inhibition [2] 46% | inhibition [3] -5% | outcome [5] | outcome [6] | outcome [7] | outcome [8]

Fc1cccc(COc2ccc(Nc3ncnc4sc(C#C[C@H]5CC[C@H](CN6CCOCC6)N5)cc34)cc2Cl)c1
inactive: growth inhibition [1] 23% | inhibition [2] 16% | inhibition [3] -10% | outcome [5] | outcome [6] | outcome [7] | outcome [8]
active: growth inhibition [4] 92%

CS(=O)(=O)CCNCc1nc(-c2ccc3ncnc(Nc4ccc(OCc5ccccc5)c(Cl)c4)c3c2)cs1
active: growth inhibition [1] 55% | growth inhibition [4] 99%
inactive: inhibition [2] 13% | inhibition [3] 2% | outcome [5] | outcome [6] | outcome [7] | outcome [8]

O=C(NCc1ccccc1F)c1ccc(N2CCC(NCc3cccc(-n4cccn4)c3)CC2)cc1
inactive: growth inhibition [1] 3% | inhibition [2] 9% | inhibition [3] 4% | outcome [5] | outcome [6] | outcome [7] | outcome [8]
active: growth inhibition [4] 89%

Cc1nc2c(c(C)nn2C(C)(C)C)c(C)c1CCC(=O)Nc1ccc(CN2CCCC2)cc1
active: growth inhibition [4] 89%
inactive: growth inhibition [1] 5% | inhibition [2] 1% | inhibition [3] 0% | outcome [5] | outcome [6] | outcome [7] | outcome [8]

Cn1c(Cc2ccccc2)nnc1Sc1ccc(C#N)c([N+](=O)[O-])c1
active: growth inhibition [4] 93%
inactive: growth inhibition [1] 29% | inhibition [2] -5% | inhibition [3] -5% | outcome [5] | outcome [6] | outcome [7] | outcome [8]

O=C(NCCN1CCC(NC(=O)c2ccc(-c3ccccn3)s2)CC1)c1ccc(Cl)c(Cl)c1
active: growth inhibition [4] 97%
inactive: growth inhibition [1] 48% | inhibition [2] 24% | inhibition [3] -5% | outcome [5] | outcome [6] | outcome [7] | outcome [8]

O=C(Nc1cccc(CN2CCN(C(=O)c3cccc(Cl)c3)CC2)c1)c1ccco1
active: growth inhibition [1] 94% | growth inhibition [4] 96%
inactive: inhibition [2] 7% | inhibition [3] 2% | outcome [5] | outcome [6] | outcome [7] | outcome [8]

Cc1ccc(C)c(NC(=O)NCCNc2ccnc(Nc3ccc(F)cc3)n2)c1
inactive: growth inhibition [1] 5% | inhibition [2] 21% | inhibition [3] 6% | outcome [5] | outcome [6] | outcome [7] | outcome [8]
active: growth inhibition [4] 97%

O=C(Nc1cc(C(F)(F)F)ccc1N1CCOCC1)C(Cl)(Cl)Cl
active: growth inhibition [1] 100% | growth inhibition [4] 100%
inactive: inhibition [2] -5% | inhibition [3] 5% | outcome [5] | outcome [6] | outcome [7] | outcome [8]

COc1ccc(CC2(c3ccc(F)cc3)N=C(N)N(CCCc3ccc(F)c(F)c3)C2=O)cc1 (configuration not stated)
inactive: inhibition [2] 42% | inhibition [3] 5% | outcome [5] | outcome [6] | outcome [7] | outcome [8]
active: growth inhibition [1] 98% | growth inhibition [4] 98%

O=C(c1cccc(-c2cccc(-c3nc4ccc(C(F)(F)F)cc4[nH]3)c2)c1)N1CCCCC1CN1CCC(O)C1 (configuration not stated)
inactive: inhibition [3] 0% | outcome [5] | outcome [6] | outcome [7] | outcome [8]
active: growth inhibition [1] 101% | inhibition [2] 51% | growth inhibition [4] 91%

COc1ccc(C(=O)CCC(=O)N(CCSC(C)(C)C)Cc2ccc(-c3ccc(CNCCc4ccc(S(C)(=O)=O)cc4)cn3)cc2)cc1F
inactive: growth inhibition [1] 42% | inhibition [2] 9% | inhibition [3] -3% | outcome [5] | outcome [6] | outcome [7] | outcome [8]
active: growth inhibition [4] 98%

CS(=O)(=O)CCN(CCS(C)(=O)=O)Cc1ccc(-c2ccc3ncnc(Nc4ccc(OCc5cccc(F)c5)c(Cl)c4)c3c2)o1
inactive: growth inhibition [1] 27% | inhibition [2] -2% | inhibition [3] -3% | outcome [5] | outcome [6] | outcome [7] | outcome [8]
active: growth inhibition [4] 90%
